Data on 40 compounds can be found in PubChem BioAssay (EPA / NIEHS).

Active and inactive are the calls of the source. How the source made its calls: active means hit-call score of the fitted dose curve at least 0.9, where 1 is the maximum; inactive means score below 0.9.

The target in the assay is Myc proto-oncogene protein (Homo sapiens) (UniProt P01106). Kind of assay: ATG_Myc_CIS: Attagene CIS-FACTORIAL HepG2 Assay for human Myelocytomatosis (Myc) Proto-Oncogene Transcription Factor (AID 2282990). Conditions: HepG2, Attagene cis-reporter transcription factor activity; actives raise or lower the signal. The procedure: ATG_CIS is a cell-based, multiplexed-readout assay that uses HepG2, a human liver cell line, with measurements taken at 24 hours after chemical dosing in a 24-well plate.ATG_Myc_CIS is one of 52 assay component(s) measured or calculated from the ATG_CIS assay. It is designed to make measurements of mRNA induction, a form of inducible reporter, as detected with fluorescence intensity signals by Reverse transcription polymerase chain reaction (RT-PCR) and Capillary electrophoresis technology.Data from the assay component ATG_Myc_CIS was analyzed into 1 assay endpoint. This assay endpoint, ATG_Myc_CIS, was analyzed with bidirectional fitting relative to DMSO as the negative control and baseline of activity. Using a type of inducible reporter, measures of mRNA for gain or loss-of-signal activity can be used to understand the reporter gene at the transcription factor-level as they relate to the gene MYC. Furthermore, this assay endpoint can be referred to as a primary readout, because this assay has produced multiple assay endpoints where this one serves a reporter gene function. To generalize the intended target to other relatable targets, this assay endpoint is annotated to the dna binding intended target family, where the subfamily is basic helix-loop-helix leucine zipper.
Sequence of Myc proto-oncogene protein (Homo sapiens) (P01106 whole entry, looked up): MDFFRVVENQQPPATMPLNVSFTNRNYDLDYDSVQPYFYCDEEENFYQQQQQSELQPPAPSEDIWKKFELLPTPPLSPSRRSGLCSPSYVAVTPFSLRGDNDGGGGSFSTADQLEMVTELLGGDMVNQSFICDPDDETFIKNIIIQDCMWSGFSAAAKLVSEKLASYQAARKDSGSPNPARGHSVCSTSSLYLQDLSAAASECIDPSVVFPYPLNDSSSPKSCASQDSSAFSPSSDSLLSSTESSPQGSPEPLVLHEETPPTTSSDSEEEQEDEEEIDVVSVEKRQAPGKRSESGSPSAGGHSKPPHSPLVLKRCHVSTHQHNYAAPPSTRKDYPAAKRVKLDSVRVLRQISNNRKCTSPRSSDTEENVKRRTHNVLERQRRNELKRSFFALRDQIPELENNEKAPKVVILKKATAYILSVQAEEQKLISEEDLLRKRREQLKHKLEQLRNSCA
Human liver HepG2 cells are transiently transfected with multiple reporter transcription units (MRTUs) in 6-well plates using FuGene 6 reagent (Roche; 3 ml FuGene/1 mg DNA). The MRTU constructs are regulated by a cis-regulating element (promoter). […] A major difference between the CIS and TRANS system is that in CIS activities of endogenous TFs are measured, whereas the TRANS assay evaluates changes in activities of exogenous, chimeric NR-Gal4 proteins. […] At the end of 24 hour incubation, total RNA was isolated using TriZol reagent (Invitrogen). The isolated RNA is then reverse-transcribed using oligo(dT) primer and Mo-MLV reverse transcriptase (Invitrogen) with DNAse I (Ambion) treatment for 30 min. The one-tenth of the produced cDNA was amplified by PCR using Taq DNA polymerase (Invitrogen) and two reporter sequence-specific primers. The PCR products were fluorescently labeled by primer extension with 6-arboxyfluorescein (6-FAM) 5'-labeled reporter sequence-specific primer (2 min at 95 C, 20 s at 68 C and 10 min at 72 C) and these products were digested with 5U of HpaI (New England Biolabs) for 2h at 37 C. The fragments were purified using Qiaquick PCR columns (Qiagen), analyzed on an ABI 3130xL genetic analyzer (Applied Biosystems) with peak positions identified by using a set of X-rhodamine (ROX)-labeled MapMarker1000 molecular weight standards (BioVentures). The raw capillary electrophoresis data was processed using Attagraph software (Attagene).
Regarding `N#Cc1ccc(CC(=NNC(=O)Nc2ccc(OC(F)(F)F)cc2)c2cccc(C(F)(F)F)c2)cc1`, the call was inactive. `CC(C)=CCC/C(C)=C/COC=O`: the compound was classed as inactive. Same read-out and setting: under `CC1COc2ccccc2N1C(=O)C(Cl)Cl` (stereo not given) stands “inactive”. For the compound `OCCCCCO`, the compound was classed as inactive.

Take `CCn1c2ccccc2c2cc(N)ccc21`: the compound was called inactive. Regarding `CC(=O)OCCOC(C)=O`, the compound was called inactive. Same read-out and setting: the value for `CCCCC[Si](OCC)(OCC)OCC` was “inactive”; that for `NCCNCCN` was “inactive”. Same read-out and setting: the value for `CC(C#N)(CCC(=O)O)N=NC(C)(C#N)CCC(=O)O` (stereo not given) was “inactive”.

With `CC1(C)OC[C@@H]2O[C@@]3(C(=O)O)OC(C)(C)O[C@H]3[C@@H]2O1`, the result was inactive. On the same count and under the same terms, the value for `CN(C)C(=N)N=C(N)N` was “inactive”; that for `Cc1ncc([N+](=O)[O-])n1C` was “inactive”. Regarding `Nc1cc([N+](=O)[O-])ccc1Cl`, the call was inactive. `[Ca+2]`: the result was inactive. Same read-out and setting: under `O=C1OC2(c3cc(Br)c(O)c(Br)c3Oc3c2cc(Br)c(O)c3Br)c2c(Cl)c(Cl)c(Cl)c(Cl)c21` stands “inactive”; under `CC(=O)OCC=Cc1ccccc1`, “inactive”. Regarding `NCCCCCCN`, the compound was classed as inactive. Regarding `O=C(O)CCCCCCCC(=O)O`, the compound was called inactive. In the case of `Clc1ccc(Cl)c(Cl)c1Cl`, the call was inactive. For the compound `CC(C)Oc1ccccc1O`, the call was inactive. Same read-out and setting: under `O=C(O)COCCN1CCN(C(c2ccccc2)c2ccc(Cl)cc2)CC1` (stereo not given) stands “inactive”; under `CC1CCC2CC1C2(C)C` (stereo not given), “inactive”; under `Fc1c(F)c(F)c(Br)c(F)c1F`, “inactive”. With `COc1cc(C(C)(C)C)c(O)c(C(C)(C)C)c1`, the compound was called inactive. On the same count and under the same terms, the value for `CCCc1c(OCCCOc2ccc(OCC(=O)O)cc2)ccc(C(C)=O)c1O` was “inactive”; that for `OC1C(O)C(O)C(O)C(O)C1O` (stereo not given) was “inactive”; that for `CC(=O)c1c(C)cc(C(C)(C)C)cc1C` was “inactive”. As to `CO[Si](C)(OC)c1ccccc1`, the outcome was inactive. For the compound `C=C(C)C(=O)OCc1ccccc1`, the result was inactive. In the case of `C=C(C)C(=O)Nc1ccc(Cl)c(Cl)c1`, the compound was called inactive. As for `CC[Si](OC(C)=O)(OC(C)=O)OC(C)=O`, the compound was classed as inactive.

For the compound `CCN(CC)c1ccc2c(-c3ccccc3C(=O)O)c3ccc(=[N+](CC)CC)cc-3oc2c1`, the compound was classed as inactive. Still for that read-out and setting: under `C=C(C)[C@@H]1CC[C@@H](C)C[C@@H]1O` stands “inactive”; under `Cc1ccc2n[nH]nc2c1`, “inactive”; under `C=C[Si](OCC)(OCC)OCC`, “inactive”. As for `CNCCO`, the compound was called inactive. On to `N#Cc1ccccc1`, for which the compound was called inactive. For the compound `CC1(C)[C@H]2CC[C@]1(C)[C@H](O)C2`, the compound was classed as inactive.

As to `C=C(C)C(=O)NCCCN(C)C`, the result was inactive. With `c1ccc2sc(SN(C3CCCCC3)C3CCCCC3)nc2c1`, the half-maximal activity concentration (AC50) was 8.17 µM (active).

One may read the AC50 as the midpoint of the concentration-response curve, whichever way the signal moves.
